KB-V1 cytotox – kills drug-selected multidrug resistant KB-V1 cells; Potency, µM (titrated, usually from 46.1 µM), most hits filed as cytotoxic; 400,000 compounds, 3.4% hits; KB-V1 MDR cells viability, CellTiter-Glo, 72 h; further: on the % scale 0 is the no-effect control and ±100 the full control effect; nearly all actives have a fitted effect of over 60% in size
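Potencies derive from concentration-effect curves fitted to normalized luminescence (CellTiter-Glo) of KB-V1 cells treated for 72 h at 37 degrees C in phenol-red-free DMEM containing 10% FBS.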
KB-3-1 tox – kills parental KB-3-1 adenocarcinoma cells | 400,000 compounds, 1.4% hits | KB-3-1 viability, CellTiter-Glo ATP luminescence, 72 h | Potency, µM (doses to about 46.1 µM), hits mostly cytotoxic; further: on the % scale 0 is the no-effect control and ±100 the full control effect; nearly all actives have a fitted effect of over 60% in size
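Parental KB-3-1 viability, qHTS format: 72 h compound exposure, 37 °C; CellTiter-Glo; media-only wells and DMSO plates as controls; concentration-effect fits on corrected data.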
SW480 rereplic – DNA re-replication induction in SW480 cells; SW480 DNA re-replication, Hoechst DNA content imaging, 48 h; Potency, µM (top dose mostly 46.1 µM), inactives show at the highest dose re-replication activation, most hits filed as activators; 340,000 compounds, 1.8% hits; AID 624297; further: % of control where 0% means no effect; nearly all actives have a fitted effect of over 55% in size
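Cells (250 per well) received 23 nL compound or DMSO by pin tool and were kept 48 hr at 37 C, 5% CO2. Nuclei were then stained with Hoechst for 40 min and scanned for DNA content.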
RORgamma inh – blocks mouse ROR gamma transcriptional activity; Potency, µM (titrated, usually from 53.6 µM), for inactives: at the highest dose activity change, negative = inhibition, usual class: inhibitors; AID 2551; P51450; Drosophila S2 Gal4-RORgamma UAS-luciferase reporter, 20 h; 310,000 compounds, 5.4% hits; further: on the % scale 0 is the no-effect control and ±100 the full control effect; nearly all actives have a fitted effect of over 60% in size
Target sequence (P51450 whole entry, looked up, the tested form may be a part): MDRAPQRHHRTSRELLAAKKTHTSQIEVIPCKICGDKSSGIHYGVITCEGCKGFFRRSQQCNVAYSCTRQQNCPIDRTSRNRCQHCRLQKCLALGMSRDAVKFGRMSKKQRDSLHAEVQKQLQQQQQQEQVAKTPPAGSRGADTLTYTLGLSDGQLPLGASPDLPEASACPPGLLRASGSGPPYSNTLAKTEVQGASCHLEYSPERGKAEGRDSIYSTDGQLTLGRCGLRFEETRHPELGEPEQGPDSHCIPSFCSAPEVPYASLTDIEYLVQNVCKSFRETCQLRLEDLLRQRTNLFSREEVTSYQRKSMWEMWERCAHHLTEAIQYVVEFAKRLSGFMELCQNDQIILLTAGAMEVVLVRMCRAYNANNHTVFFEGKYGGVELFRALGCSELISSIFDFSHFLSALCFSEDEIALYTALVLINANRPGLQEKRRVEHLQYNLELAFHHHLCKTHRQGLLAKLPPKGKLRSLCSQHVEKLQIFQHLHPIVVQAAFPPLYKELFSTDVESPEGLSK
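A Gal4/UAS one-hybrid system in insect cells: metallothionein-promoter Gal4–ROR gamma fusion plus Photinus luciferase reporter. Copper sulfate 700 uM final, 20 hr ambient incubation, luminescent detection after 10 min with reagent.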
VP16 counter – counter-screen for ROR gamma inhibitors: Gal4-VP16 reporter | Drosophila S2 Gal4-VP16 UAS-luciferase, luminescence, 20 h | Potency, µM (top dose mostly 53.6 µM), for the others: at the highest dose activity, negative = inhibition, most hits filed as inhibitors | 310,000 compounds, 3.5% hits;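 further: Gal4-VP16 expression switched on by copper sulfate through the metallothionein promoter; on the % scale 0 is the no-effect control and ±100 the full control effect; nearly all actives have a fitted effect of over 50% in size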
MCF10A rerep – inducers of DNA re-replication in MCF 10A breast cells; MCF 10A DNA re-replication, Hoechst nuclear intensity, 48 h; Potency, µM (titrated, usually from 46.1 µM), inactives show at the top dose activity, positive = re-replication, hits mostly activators; 350,000 compounds, 2.9% hits; AID 624296; further: % of control where 0% means no effect; nearly all actives have a fitted effect of over 50% in size
Active calls of the source: *; i = inactive; ? = inconclusive; . = not tested or not shown; [ ] = another dose, or the depositor's remark. Hits are enriched below; roughly 10% of the tested compounds scored in any of these assays. The call rests on the fitted dose curve; in most records, active means well fitted curve in the direction sought with a large enough effect; inconclusive means small, poorly fitted or top-dose-only effect, or another doubt; inactive means no such curve, though single readings can be large; an effect the other way counts as inactive or inconclusive. Potency means the concentration at half of the fitted maximal effect.

SMILES	KB-V1 cytotox	KB-3-1 tox	SW480 rereplic	RORgamma inh	VP16 counter	MCF10A rerep
CN(C)Cc1ccccc1-c1nc(NC2CCNCC2)c2ccccc2n1	.	.	.	2%	-13%	.
Cc1ncc(CN2CCC(C(=O)Nc3ccc(-n4cccn4)cc3)CC2)s1	.	.	-4%	-15%	-2%	3%
Cc1ccc(C)c(N(C(=O)c2nsc(Cl)c2Cl)C(C(=O)NC2CCCC2)c2ccc(O)cc2)c1 (configuration not stated)	?	21µM*	17%	10%	-10%	11%
NC(=O)/C(=N\OC(=O)c1ccco1)c1nc(-c2ccc(Br)cc2)cs1	9.2µM*	?	16%	4.5µM*	?	12%
S=C(NCc1ccco1)N1CCN(C(c2ccccc2)c2ccccc2)CC1	i	i	-1%	13µM*	?	5%
Cc1ccc(Cl)cc1NC(=O)C(C)n1nc(-c2ccccc2)ccc1=O (configuration not stated)	i	i	.	.	.	.
COCCNC(=O)c1ccc(-c2nc(CN3CCc4ccccc43)c(C)o2)cc1	10µM*	?	.	.	.	.
CCOc1ccccc1NC(=O)CSc1nc2c(oc3ccccc32)c(=O)n1-c1ccc(F)cc1	i	i	.	.	.	.
CCCCNc1c(-c2ccc(SC3CCCCC3)c(OC)c2)nc2ccc(C)cn12	?	?	?	.	.	10µM*
COc1cccc(N2CCN(CC(=O)Nc3ccc(S(=O)(=O)N4CCCCCC4)cc3)CC2)c1	21µM*	i	4%	.	.	12%
O=C(Nc1ccc(N2CCN(Cc3ccccc3F)CC2)cc1)c1ccc([N+](=O)[O-])o1	15µM*	?	?	1%	?	2.1µM*
Cc1cccc(-c2cc3nc4c(c(N5CCC6(CC5)OCCO6)n3n2)CCCC4)c1	?	i	-1%	.	.	15%
COc1ccc(OC)c(CNC(=O)c2cc3ccc4cccnc4c3[nH]2)c1	i	i	.	.	.	.
O=C(N/N=C/c1cccc(Oc2ccccc2)c1)c1ccccc1F	.	.	.	-22%	-4%	.
CCCNC(=S)NCc1ccc(Cl)cc1	i	i	-1%	10µM*	-72%	2%
O=C(N/N=C/C1CC2C=CC1C2)c1ccccc1O (configuration not stated)	i	i	?	4.5µM*	?	2%
O=C(NCc1ccccc1Cl)C1CCCN(C(=O)c2cnn(-c3ccc(F)cc3)c2-n2cccc2)C1 (configuration not stated)	16µM*	?	.	.	.	.
NC(=S)Nc1nc2ccccc2s1	8.2µM*	?	?	?	3.5µM*	0%
c1ccc(C2OC3c4cccc5cccc(c45)C3N2c2ccccc2)cc1 (configuration not stated)	i	i	?	22%	4%	18µM*
Cc1ccc(CNC(=O)CSc2ncc(S(=O)(=O)c3ccc(C)c(Cl)c3)c(=O)[nH]2)cc1	i	i	.	.	.	.
CCCc1c(OCCCOc2ccc(OCC(=O)O)cc2)ccc(CC=O)c1O	.	.	.	25%	1%	.
CCOc1ccc(C(=S)NC2CCCCC2)cc1OCC	?	i	1%	.	.	4%
COc1ccccc1NS(=O)(=O)c1cc(NC(=O)c2ccccc2C)ccc1N1CCOCC1	8.2µM*	i	-8%	.	.	8%
Cc1ncc(CN2CCCC(C(=O)Nc3ccc(-c4cccc(F)c4)cc3)C2)n1C (configuration not stated)	?	?	?	-18%	-9%	23µM*
COCCn1ccc2c(OCC(=O)Nc3ccccc3F)cccc2c1=O	i	i	.	.	.	.
SMILES	KB-V1 cytotox	KB-3-1 tox	SW480 rereplic	RORgamma inh	VP16 counter	MCF10A rerep
O=C(c1cc(C(F)(F)F)cc(C(F)(F)F)c1)N1CCC2(CC1)CN(c1ccccc1)C2	.	.	.	-1%	6%	.
Cc1cc(Cn2cnc3c2C[C@@H](C(=O)O)N(C(=O)C(c2ccccc2)c2ccccc2)C3)ccc1N(C)C	.	.	.	38%	8%	.
Cc1cccc(C)c1-n1c(C)cc(/C=N/NC(=O)CSc2ncccn2)c1C	i	i	-23%	?	16µM*	-35%
c1cc2c(cc1-c1cnc3n1CCC3)OCCO2	i	i	1%	?	?	-5%
CN(C)c1ccc2c(-c3ccccc3)c3ccc(=[N+](C)C)cc-3oc2c1	.	.	.	?	3.2µM*	.
C/C(=N\NC(=S)Nc1cc(S(=O)(=O)N2CCOCC2)ccc1Cl)c1ccc(N2CCOCC2)cc1	i	i	2%	2.8µM*	11µM*	3%
O=C(/C=C/c1ccc(O)cc1)c1ccc(NC2=C(N3CCCCC3)C(=O)c3ccccc3C2=O)cc1	?	2.1µM*	?	0.32µM*	?	6.5µM*
CN1CCN(c2ncnc3c2ncn3[C@H]2CN(Cc3ccc(F)cc3)C[C@@H](CO)O2)CC1	i	i	.	.	.	.
CCSc1nnc(NC(=O)c2ccc(Br)s2)s1	i	?	-4%	7%	22%	-8%
O=S(=O)(c1ccc(Cl)cc1)N1CCCc2ccccc21	i	i	1%	-34%[1.91 µM]	-2%	?
COc1ccccc1NC(=O)C(C)Sc1nnc2ccc3ccccc3n12 (configuration not stated)	i	i	.	.	.	.
O=C1ON=C(c2ccc(Cl)cc2)/C1=C/c1ccc(O)cc1	21µM*	i	4%	-103%	?	?
O=[N+]([O-])c1ccc2nc(SCc3ccccc3Cl)sc2c1	i	i	19%	?	-3%	13µM*
C=CCn1c(SCC(=O)c2[nH]c(C)c(C(=O)OCC)c2C)nc2scc(-c3ccccc3)c2c1=O	i	i	8%	-7%	-18%	?
CC(C)CNS(=O)(=O)c1ccc(CCC(=O)NC2CCCC2)cc1	i	i	-61%	2%	-9%	1µM*
Cc1cccc(NC(=O)C(=O)NCCc2sc(-c3ccccc3)nc2C)c1C	i	i	.	.	.	.
Cc1ccc(S(=O)(=O)NNC(=O)c2cc(C)c(C)cc2N)cc1	16µM*	i	0%	.	.	14%
CN1/C(=C\C(=O)c2ccco2)C(C)(C)c2ccccc21	?	21µM*	23µM*	?	10µM*	?

Screening data: PubChem, National Center for Advancing Translational Sciences (NCATS)
